# From PubChem BioAssay (NCI)
# About 83,000 compounds went through this panel and 20% of them were active in at least one assay; those are over-represented in the sample as a whole.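 96-well plates, one dose, 48 hours. Percent growth reported; active if below 10.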 Values without a mark were called inactive. Calls of active or inactive are those of the source.
# Columns and labels:
# Test in all cases: NCI-60 one-dose screen, 48 h (100 = growth as untreated, 0 = no growth, -100 = all killed)
# EKVX NSCLC = settings: 10 µM unless noted
# SN12C renal = settings: 10 µM unless noted
# UO-31 renal = settings: 10 µM unless noted
# TK-10 renal = settings: 10 µM unless noted
# ACHN renal = settings: 10 µM unless noted
# CAKI-1 renal = settings: 10 µM
# A498 renal = settings: 10 µM unless noted
# CCRF-CEM leukemia = settings: 10 µM unless noted
# RPMI-8226 leukemia = settings: 10 µM unless noted
# OVCAR-8 ovarian = settings: 10 µM unless noted
# OVCAR-5 ovarian = settings: 10 µM unless noted
# SK-OV-3 ovarian = settings: 10 µM unless noted
# IGROV1 ovarian = settings: 10 µM unless noted
# HS 578T breast = settings: 10 µM unless noted
# NCI/ADR-RES ovarian = settings: 10 µM unless noted
# OVCAR-4 ovarian = settings: 10 µM unless noted
# MOLT-4 leukemia = settings: 10 µM unless noted
# SR leukemia = settings: 10 µM unless noted
Compound,growth (EKVX NSCLC) [%],growth (SN12C renal) [%],growth (UO-31 renal),growth (TK-10 renal) [%],growth (ACHN renal) [%],growth (CAKI-1 renal) [%],growth (A498 renal),growth (CCRF-CEM leukemia),growth (RPMI-8226 leukemia),growth (OVCAR-8 ovarian),growth (OVCAR-5 ovarian) [%],growth (SK-OV-3 ovarian) [%],growth (IGROV1 ovarian) [%],growth (HS 578T breast) [%],growth (NCI/ADR-RES ovarian) [%],growth (OVCAR-4 ovarian) [%],growth (MOLT-4 leukemia) [%],growth (SR leukemia)
O=C1c2c(c3c4ccc(Br)cc4oc3c3[nH]c4ccccc4c23)C(=O)N1CCO,53.7,34,25.6%,107,12,23.6,52.4%,21.7%,43.3%,50.4%,69.9,37.4,43.4,88.5,44.7,–,–,–
COc1ccc2c(c1)c(-c1nn3c(=O)cc(-c4ccccc4)nc3s1)cn2C,85.3,45.2,38.1%,64.1,44.3,46.6,4.32% (active),34.7%,57.5%,51%,66,49.6,54.3,27,27.8,67.4,–,–
CS(=O)c1nccc(-c2c(-c3ccc(F)c(OCCc4ccccc4)c3)nc3sccn23)n1 (configuration not stated),99.9,93.7,52.7%,105,72.8,84.8,92.6%,49.8%,55.8%,93%,111,102,17.7,–,108,–,–,–
C=CCn1c(SCC(=O)Nc2cccc(C(=O)/C=C/c3cc(OC)c(OC)c(OC)c3)c2)nc2ccccc2c1=O,78.2,41,49%,112,45.7,44.2,75.6%,9.12% (active),-9.52% (active),-14.7% (active),17.4,132,49.3,82,27.1,–,–,–
CS(=O)(=O)c1nccc(-c2c(-c3ccc(F)c(OCCc4ccccc4)c3)nc3sccn23)n1,59.5,83.7,85.5%,100,90,84,90.4%,84.2%,54.7%,87.5%,100,121,59.3,113,95.9,98.4,–,–
COc1ccc(/C(C)=C(\c2ccc(Cl)cc2)c2ccc(OCCN)cc2)cc1,87.2,78.3,60.8%,119,84.9,67.3,90.1%,66.1%,67.1%,88.7%,83.8,131,77.8,89,89.1,90.3,–,–
C=CCn1c(SCC(=O)Nc2cccc(C(=O)/C=C/c3ccccc3)c2)nc2ccccc2c1=O,99.3,91.1,67.4%,116,93.9,80.1,92.9%,72.1%,2.15% (active),83.3%,101,122,87.6,99.2,87.1,–,–,–
Cc1ccccc1NC1CC(=O)N(c2ccc(Cl)cc2Cl)C1=O (configuration not stated),96.7,103,92.3%,99.3,104,89.9,–,112%,102%,103%,107,108,101,99.6,99.9,97.5,117,102%
C[C@@H]1C[C@H]2C(=O)OCC(NC(=O)[C@H](Cc3cc(F)cc(F)c3)NC(=O)Nc3ccc(Cl)cc3F)C(=O)N3CCC[C@H]3C(=O)N3CCCC[C@H]3C(=O)N[C@@H](C)C(=O)N2C1 (some centres not stated),27.7,18.2,30%,52.8,26,21.5,–,31.3%,12.8%,20%,31.9,27.5,40.5,32.7,24,23.6,33.2,21.8%
COc1ccc(-c2nc3cc(Cl)c(Cl)cc3n2CC(=O)N=Nc2c(O)[nH]c3ccccc23)cc1,72.4,38.4,76.9%,95.7,50.8,56.5,–,39.9%,62.5%,78.4%,63,100,52.9,53.4,44.3,75.1,47.4,66.4%
CCc1ccc(NC(=O)N[C@@H](Cc2cccc(C)c2)C(=O)N[C@@H]2C(=O)N3CCC[C@H]3C(=O)N3CCCC[C@H]3C(=O)N[C@@H](CO)C(=O)N3C[C@H](C)C[C@H]3C(=O)O[C@H]2C)c(F)c1,30,22.4,29.6%,52.9,32.2,15.5,–,37.2%,18.6%,21.5%,33.5,22.1,43.3,28.5,37.7,22.1,41.8,34.9%
O=C1Nc2ccc(Cl)cc2/C1=C/c1ccc(OCc2ccc(Br)cc2F)cc1,97.5,103,84.4%,116,103,84.3,–,94.2%,95.8%,99.8%,101,98,104,102,98.2,100,98.9,97.2%
CCN1CCN(c2cc(C(=O)Nc3nc4ccc(Oc5ccnc(C(=O)NC)c5)cc4s3)cc(C(F)(F)F)c2)CC1,92.5,75.2,-63.3% (active),100,66,84.5,–,65%,33%,92.4%,101,109,95.8,93.1,99.6,67.9,52.3,-3.58% (active)
Cc1ccc(NC(=O)N[C@@H](Cc2cc(F)cc(F)c2)C(=O)NC2C(=O)N3CCC[C@H]3C(=O)N3CCCC[C@H]3C(=O)N[C@@H](C)C(=O)N3C[C@H](C)C[C@H]3C(=O)O[C@H]2C)c(F)c1 (some centres not stated),29.5,23.5,30.2%,53.9,32.1,22.2,–,34.2%,11.6%,21.6%,36.3,23.9,47.5,28.9,20.1,23.9,40.3,30.6%
CCOC(=O)c1c(Nc2ccccc2)nn2c(-c3ccc(OC)c(OC)c3)ccnc12,77.1,67.9,42.9%,80.6,54.8,44.4,–,30.9%,30.4%,50.5%,84.7,72,102,49.4,48.9,72.4,36.5,23.6%
CCc1ccc(NC(=O)N[C@@H](Cc2cccc(F)c2)C(=O)N[C@@H]2C(=O)N3CCC[C@H]3C(=O)N3CCCC[C@H]3C(=O)N[C@@H](C)C(=O)N3C[C@H](C)C[C@H]3C(=O)O[C@H]2C)c(F)c1,31.1,21,26.3%,50.3,27.4,17.8,–,33.9%,12.3%,23.1%,23.9,24.9,35.9,26.3,18.4,23.9,32,21.2%
Fc1ccccc1/C=C(/C1=NCCN1)n1cnc2ccccc21,95,97.4,85.3%,99.4,97,84.1,–,108%,96.9%,99.6%,94.8,93.1,95.6,93.3,104,90.9,106,91.7%
